In assay [1] the test system is Vero E6 infected with SARS-CoV-2. In words: morphology score (similarity to uninfected cells); higher = more like uninfected cells. The following applies: 24 h.
Assay [2] has the same test system. In words: SARS-CoV-2 infection rate relative to infected DMSO; higher = more infection, active = 60 or less. To be noted: 24 h.

Consider 27 compounds from the supplement of paper PMC13380429.

In assay [1], `CCCCCCCCc1ccc(-c2ccc(C(=O)O)cc2)cc1` (10 µM) showed a morphology score of -0.0106. Moreover, in assay [2], the SARS-CoV-2 infection rate was 96% (inactive).
Turning to `CS(=O)(=O)c1ccc(Oc2cc(F)cc(C#N)c2)c2c1[C@H](O)C(F)(F)C2` (10 µM), the morphology score in assay [1] came out at 0.0223. Also, the SARS-CoV-2 infection rate in assay [2] was 99% (inactive).
For `COc1cccc(Nc2c(C(N)=O)cnc3c(C)cc(S(=O)(=O)c4cccc(C(=O)N(C)C)c4)cc23)c1` (10 µM), in that order: 0.345 and 91% (inactive).
In turn, `COC(=O)c1cc(OC)c2c(c1-c1c(CO)cc(OC)c3c1OCO3)OCO2` [bicyclol] (10 µM) had a morphology score in assay [1] of 0.199. Further, in assay [2], the SARS-CoV-2 infection rate was 88% (inactive).
Compound `COc1ccc(-c2nc(N3CCOCC3)c3sc(CN(C)c4ncc(C(=O)NO)cn4)cc3n2)cn1` (10 µM) gave a morphology score in assay [1] of -0.449. The SARS-CoV-2 infection rate in assay [2] is 116% (inactive).
Compound `c1nc2c(NC3CCCCC3)nc(Nc3ccc(N4CCOCC4)cc3)nc2[nH]1` [reversine] (10 µM) displayed a morphology score in assay [1] of -0.11. The SARS-CoV-2 infection rate in assay [2] is 106% (inactive).
Regarding `Brc1ccc(NC2C3CC4CC(C3)CC2C4)cc1` (centres undefined) [bromantan] (10 µM), the morphology score in assay [1] is -0.111. Also, the SARS-CoV-2 infection rate in assay [2] is 99.5% (inactive).
In assay [1], `CCO[C@@H](Cc1ccc(OCCc2ccc(OS(C)(=O)=O)cc2)cc1)C(=O)O` [tesaglitazar] (10 µM) registered a morphology score of 0.194. The SARS-CoV-2 infection rate in assay [2] is 110% (inactive).
The compound `CCOC(=O)Nc1cc(-c2ccc(C)c(NS(C)(=O)=O)c2)nn2c(C)nnc12` [bromosporine] (10 µM) displayed a morphology score in assay [1] of -0.021. In assay [2], the SARS-CoV-2 infection rate is 111% (inactive).
As to `Oc1ccc2c3c1O[C@H]1c4[nH]c5c(c4C[C@@]4(O)[C@@H](C2)N(CC2CC2)CC[C@]314)C[C@@]1(O)[C@H]2Cc3ccc(O)c4c3[C@@]1(CCN2CC1CC1)[C@H]5O4` [nor-binaltorphimine] (10 µM), in assay [1], the morphology score is -0.0703. In addition, the SARS-CoV-2 infection rate in assay [2] was 114% (inactive).
On to `O=C(CCCN1CCC(O)(c2ccc(Br)cc2)CC1)c1ccc(F)cc1` [bromperidol] (10 µM), for which the morphology score in assay [1] is -0.0835. The SARS-CoV-2 infection rate in assay [2] was 106% (inactive).
On to `CC[C@@H]([C@H](C)O)n1ncn(-c2ccc(N3CCN(c4ccc(OC[C@@H]5CO[C@@](Cn6cncn6)(c6ccc(F)cc6F)C5)cc4)CC3)cc2)c1=O` [posaconazole] (0.833333 µM), for which, in assay [1], the morphology score is 0.204. Further, the SARS-CoV-2 infection rate in assay [2] is 102% (inactive).
The like results for `O=C(O)C[C@H]1CC[C@H](c2ccc(NC(=O)c3nnc(Nc4ccc(F)c(F)c4)o3)cc2)CC1` (10 µM) were, in that order, 0.115 and 91% (inactive).
For `CC1(C)S[C@@H]2[C@H](NC(=O)[C@H](C(=O)O)c3ccsc3)C(=O)N2[C@H]1C(=O)O` [ticarcillin] (10 µM), in that order: -0.0272 and 97.5% (inactive).
Compound `O=C(C[S+]([O-])Cc1ccco1)NC/C=C\COc1cc(CN2CCCCC2)ccn1` (centres undefined) [lafutidine] (10 µM) registered a morphology score in assay [1] of 0.0534. Moreover, the SARS-CoV-2 infection rate in assay [2] is 94% (inactive).
For `O=c1cccc2n1C[C@@H]1CNC[C@H]2C1` [cytisine] (10 µM), the morphology score in assay [1] was found to be 0.0351. Moreover, the SARS-CoV-2 infection rate in assay [2] was 114% (inactive).
In the case of `Cc1cnc(Nc2ccc(N3CCN(C)CC3)cc2)nc1Nc1cccc(S(=O)(=O)NC(C)(C)C)c1` (0.833333 µM), the morphology score in assay [1] is 0.106. Also, in assay [2], the SARS-CoV-2 infection rate is 122% (inactive).
`C=CCNC(=O)c1cc([N+](=O)[O-])cc2c(=O)[nH]c(Nc3ccc(Cl)c(Cl)c3)nc12` (10 µM): in assay [1], the morphology score is -0.137. In assay [2], the SARS-CoV-2 infection rate is 108% (inactive).
As to `CNCCCC1(c2ccccc2)OC(C)(C)c2ccccc21` (centres undefined) [talopram] (10 µM), the morphology score in assay [1] was -0.07. In addition, the SARS-CoV-2 infection rate in assay [2] was 111% (inactive).
Turning to `N[C@@H](Cc1c[nH]c2ccc(O)cc12)C(=O)O` [5-hydroxytryptophan] (10 µM), the morphology score in assay [1] amounted to 0.197. Also, the SARS-CoV-2 infection rate in assay [2] was 104% (inactive).
In assay [1], `Cc1ccsc1/C=C/C1=NCCCN1C` [morantel] (10 µM) showed a morphology score of -0.00401. Further, the SARS-CoV-2 infection rate in assay [2] is 99.5% (inactive).
For `CC(C)(C)C(=O)OCOC(=O)[C@@H]1N2C(=O)C[C@H]2S(=O)(=O)C1(C)C` [sulbactam-pivoxil] (10 µM), in that order: 0.184 and 89% (inactive).
As to `CNc1ncc2cc(-c3cc(NC(=O)NCCC(C)(C)C)c(F)cc3C)c(C)nc2n1` (10 µM), the morphology score in assay [1] is 0.18. In addition, the SARS-CoV-2 infection rate in assay [2] is 106% (inactive).
For `CNc1ncnc2c1ncn2[C@@H]1O[C@H](CO)[C@@H](O)[C@H]1O` [N6-methyladenosine] (10 µM), in that order: -0.0577 and 100% (inactive).
Regarding `Nc1ncnc2nc(-c3ccc(N4CCOCC4)nc3)cc(-c3cccc(Br)c3)c12` (10 µM), in assay [1], the morphology score came to 0.0544. Besides, the SARS-CoV-2 infection rate in assay [2] is 108% (inactive).
As to `c1ccc2c(CC3=NCCN3)cccc2c1` [naphazoline] (10 µM), in assay [1], the morphology score amounted to 0.146. The SARS-CoV-2 infection rate in assay [2] is 99% (inactive).
In turn, `COc1cc2ncnc(Nc3cccc(Cl)c3)c2cc1OC` [tyrphostin-AG-1478] (10 µM) showed a morphology score in assay [1] of -0.318. Besides, the SARS-CoV-2 infection rate in assay [2] was 118% (inactive).
